This passage reports Potency and activity change, negative = inhibition results from PubChem BioAssay (Tox21).

The structures appear in SMILES notation. Activity calls are given as the source filed them. Where a call stands in place of a potency, no number is given. The call rests on the fitted dose curve.

Sequence of Acetylcholinesterase (Homo sapiens) (P22303 whole entry, looked up): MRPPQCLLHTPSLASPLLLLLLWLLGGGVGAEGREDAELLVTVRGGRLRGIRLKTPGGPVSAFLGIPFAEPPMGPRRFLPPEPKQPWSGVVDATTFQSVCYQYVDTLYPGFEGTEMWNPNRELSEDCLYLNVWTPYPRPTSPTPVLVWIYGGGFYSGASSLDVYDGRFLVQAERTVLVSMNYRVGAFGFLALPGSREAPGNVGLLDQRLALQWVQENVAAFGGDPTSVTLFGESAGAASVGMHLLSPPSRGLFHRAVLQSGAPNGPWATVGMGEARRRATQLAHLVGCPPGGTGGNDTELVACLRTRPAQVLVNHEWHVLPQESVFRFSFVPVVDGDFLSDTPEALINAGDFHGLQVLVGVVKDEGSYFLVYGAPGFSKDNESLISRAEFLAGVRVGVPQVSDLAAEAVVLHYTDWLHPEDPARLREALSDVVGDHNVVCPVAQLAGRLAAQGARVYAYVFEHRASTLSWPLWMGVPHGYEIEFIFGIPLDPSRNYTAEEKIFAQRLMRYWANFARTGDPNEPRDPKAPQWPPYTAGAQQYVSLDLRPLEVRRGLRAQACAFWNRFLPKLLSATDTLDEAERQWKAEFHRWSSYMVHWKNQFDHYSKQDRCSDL

This assay addresses Acetylcholinesterase (Homo sapiens) (UniProt P22303). Put plainly: Acetylcholinesterase (AChE) small molecule antagonists: enzyme-based qHTS assay with human liver microsomes (AID 1347399). Further: nearly all actives have a fitted effect of over 60% in size. Conditions: Potency: qHTS inhibition; outcome: qHTS inhibition; series mostly up to 115 µM. The procedure, abridged:
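Recombinant human AChE (50 mU/mL in the enzyme mix) and human liver microsomes (0.25 mg/mL final) were preincubated with compound and NADPH (0.25 mg/mL final) for 30 min at 37 C. Acetylthiocholine/DTNB was then added; thiocholine was read colorimetrically after 10 min at room temperature.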
For orientation: In qHTS, concentration-response curves come from the screen itself.
As to `C[C@@H]1C[C@H]2[C@@H]3CCC4=CC(=O)C=C[C@]4(C)[C@@]3(F)[C@@H](O)C[C@]2(C)[C@H]1C(=O)CO`, the Potency entry was “inactive”.
Turning to `CC(C)COC(=O)c1ccccc1O`, the Potency result is “inactive”.
Same read-out and setting: then `Oc1ccc2c(c1)OCO2`, with “inactive”; and `CO/N=C(/C(=O)N[C@@H]1C(=O)N2C(C(=O)[O-])=C(C[n+]3ccn4ncccc43)CS[C@H]12)c1nsc(N)n1`, with “inactive”.
Same read-out and setting: then `CCc1ccc(Br)cc1`, with “inactive”.
Same read-out and setting: then `CCc1cccc(O)c1`, with “inactive”; and `OC1CCCCCCCCCCC1`, with “inactive”.
Consider `CC(C)=CCOC(=O)c1ccccc1`, for which the Potency result is “inactive”.
For `CC(C)Nc1ccccc1`, the Potency entry is “inactive”.
In the case of `CC(=O)c1ccc(O)cc1`, the Potency result was “inactive”.
Still for that read-out and setting: then `Cn1sccc1=O`, with “inactive”.
Regarding `CC(C)(C)NC[C@H](O)COc1cccc2c1CCCC2=O`, the Potency entry was “inactive”.
The same measure, in the same setting: then `CC(O)CO` (stereo not given), with “inactive”; and `CC(C(=O)O)c1ccc(-c2ccccc2)c(F)c1` (stereo not given), with “inactive”.
Take `NC(=O)N1C(=O)C(C(=O)c2cc(Cl)cs2)c2cc(F)c(Cl)cc21` (stereo not given): the Potency result was “inactive”.
The same measure, in the same setting: then `CC(C)c1nc(CN(C)C(=O)N[C@H](C(=O)N[C@@H](Cc2ccccc2)C[C@H](O)[C@H](Cc2ccccc2)NC(=O)OCc2cncs2)C(C)C)cs1`, with “inactive”; and `COc1ccc(/C=N/NC(=O)c2ccncc2)cc1OC`, with “inactive”.
Consider `c1ccc2[nH]ccc2c1`, for which the Potency entry was “inactive”.
With `CCN(Cc1c(F)cccc1Cl)c1c([N+](=O)[O-])cc(C(F)(F)F)cc1[N+](=O)[O-]`, the Potency result was “inactive”.
`O=c1[nH]c(=O)c2[nH]c(=O)[nH]c2[nH]1`: the activity change, negative = inhibition is 21.5% [at 10.5 µM] (inactive).
Turning to `CN1CCN(C2Cc3ccccc3Sc3ccc(Cl)cc32)CC1` (stereo not given), the Potency result is “inactive”.
Same read-out and setting: then `CCN(CC)CC(=O)Oc1ccc(NC(C)=O)cc1`, with “inactive”; and `Cn1c(=O)c2[nH]c(Br)nc2n(C)c1=O`, with “inactive”; and `O=S(=O)(O)C(F)(F)F`, with “inactive”.
For `CC(C)(CO)[N+](=O)[O-]`, the Potency result was “inactive”.
As to `C=CCOC(=O)/C=C\C(=O)OCC=C`, the Potency entry was “inactive”.
Turning to `C=C1C(CCl)(CCl)C2(Cl)C(Cl)C(Cl)C1(Cl)C2(Cl)Cl` (stereo not given), the Potency result was “inactive”.
With `CC1(C)CC(O)CC(C)(C)N1`, the Potency result is “inactive”.
As to `CCc1ccc(CCOc2ccc(CC3SC(=O)NC3=O)cc2)nc1` (stereo not given), the Potency entry is “inactive”.
Regarding `CC[C@H](NC(C)C)[C@H](O)c1ccc(O)c2[nH]c(=O)ccc12`, the Potency result was “inactive”.
Consider `CCCCCCOC(=O)c1ccc(O)cc1`, for which the Potency entry is “inactive”.
With `CCCCCCCCCCCCCC[n+]1ccccc1`, the Potency entry was “inactive”.
Regarding `CCCCCCCCCCCSCC(=O)O`, the Potency entry was “inactive”.
The same measure, in the same setting: then `CCCCCCCCC(=O)O`, with “inactive”; and `CC(N)=O`, with “inactive”; and `CCOC(=O)OCC`, with “inactive”.
Still for that read-out and setting: then `COc1nc(C)nc(N)n1`, with “inactive”; and `C=Cc1cccc(C)c1`, with “inactive”; and `CCCCCCCCCCCCS`, with “inactive”.
Same read-out and setting: then `CCN(CC)CCNC(=O)c1cc(S(C)(=O)=O)ccc1OC`, with “inactive”.
